# Results as given in PubChem BioAssay AID559 (PCMD, 2006).
# In all, about 62,000 compounds went through this assay and about 100 (0.2%) were called active. For the sample, actives were picked, then their nearest neighbours and some compounds at random. A number with no mark means an inactive call. Rule as the data show it: active = inhibition above about 20%; inactive = the rest.
# Biological target: DNA-directed RNA polymerase subunit beta (Escherichia coli (strain K12)) (UniProt P0A8V2)
# Assay: E. coli RNAP inhibitors, biochemical (AID 559);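 also: 0% = enzyme without compound and 100% = no enzyme blank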
# Settings: fluorescence transcription assay, hits give high values,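 tested at 10 µM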
# Sequence of DNA-directed RNA polymerase subunit beta (Escherichia coli (strain K12)) (P0A8V2 whole entry, looked up): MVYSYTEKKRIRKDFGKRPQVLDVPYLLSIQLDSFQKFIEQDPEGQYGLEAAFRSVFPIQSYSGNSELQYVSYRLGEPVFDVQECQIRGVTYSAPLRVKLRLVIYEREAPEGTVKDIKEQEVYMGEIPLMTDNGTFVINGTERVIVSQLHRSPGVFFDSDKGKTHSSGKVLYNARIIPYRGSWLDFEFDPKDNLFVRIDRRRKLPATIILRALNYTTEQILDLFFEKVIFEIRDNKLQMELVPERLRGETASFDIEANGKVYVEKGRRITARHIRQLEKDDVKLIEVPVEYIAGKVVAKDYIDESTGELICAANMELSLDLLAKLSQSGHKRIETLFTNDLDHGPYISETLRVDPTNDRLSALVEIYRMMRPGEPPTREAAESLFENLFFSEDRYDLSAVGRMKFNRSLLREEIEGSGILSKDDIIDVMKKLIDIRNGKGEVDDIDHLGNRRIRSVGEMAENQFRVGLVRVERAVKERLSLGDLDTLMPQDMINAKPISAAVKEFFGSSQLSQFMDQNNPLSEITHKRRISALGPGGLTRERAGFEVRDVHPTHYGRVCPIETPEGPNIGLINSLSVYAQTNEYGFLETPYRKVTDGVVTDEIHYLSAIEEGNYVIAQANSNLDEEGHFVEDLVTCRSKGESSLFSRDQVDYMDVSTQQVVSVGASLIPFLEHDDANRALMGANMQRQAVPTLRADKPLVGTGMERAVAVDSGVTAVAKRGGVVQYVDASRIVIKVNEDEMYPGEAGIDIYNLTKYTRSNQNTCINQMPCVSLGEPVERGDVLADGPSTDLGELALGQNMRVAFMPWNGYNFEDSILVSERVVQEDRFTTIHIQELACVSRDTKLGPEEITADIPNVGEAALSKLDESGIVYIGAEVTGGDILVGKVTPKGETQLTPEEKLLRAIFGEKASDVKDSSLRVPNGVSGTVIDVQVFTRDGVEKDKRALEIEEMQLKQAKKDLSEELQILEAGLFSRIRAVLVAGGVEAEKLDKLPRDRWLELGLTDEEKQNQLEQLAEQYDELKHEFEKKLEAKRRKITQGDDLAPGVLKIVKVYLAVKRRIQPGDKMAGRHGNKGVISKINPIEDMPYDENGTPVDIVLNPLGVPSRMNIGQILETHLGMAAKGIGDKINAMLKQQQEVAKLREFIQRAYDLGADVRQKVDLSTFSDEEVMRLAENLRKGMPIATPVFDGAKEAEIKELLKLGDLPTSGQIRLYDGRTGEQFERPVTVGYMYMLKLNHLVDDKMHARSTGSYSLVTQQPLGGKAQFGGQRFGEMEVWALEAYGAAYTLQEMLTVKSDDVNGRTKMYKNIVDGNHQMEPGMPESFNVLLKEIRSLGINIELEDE
row,Structure (SMILES),inhibition
1,Cc1ccc(C)c(NS(=O)(=O)c2cc(Br)cnc2N)c1,-0.25%
2,Cc1noc(C)c1S(=O)(=O)Nc1ccc(C(=O)O)cc1,-2.73%
3,Cc1c(NC(=O)Nc2ccccc2Cl)sc(=S)n1C,4.97%
4,CCCNS(=O)(=O)c1ccc2c(c1)CCCN2C(C)=O,5.31%
5,CCOC(=O)c1c(CN2CCOCC2)n(-c2ccccc2)c2ccc(O)cc12,9.89%
6,CN1C(=O)c2ccc(NC(=O)c3c(F)c(F)c(F)c(F)c3F)cc2C1=O,11.6%
7,CCOC(=O)C1CCCN(C(=O)c2sc3nc(C)nc(N4CCOCC4)c3c2C)C1 (stereo unspecified),6.92%
8,COC(=O)CCSc1nccn1Cc1ccccc1,2.17%
9,CCn1c(CSc2ncccn2)nnc1SCC(=O)N1c2ccccc2CC1C (stereo unspecified),4.54%
10,CCN1C(=O)/C(=C2/Sc3ccccc3N2CCCS(=O)(=O)O)SC1=S,14%
11,CC(C)Cc1cc(C(=O)NCCc2ccccc2)no1,-0.72%
12,Cc1cc(C)nc(NC(=O)Nc2ccccc2C(F)(F)F)n1,3.47%
13,Cc1cc(Nc2ccc(Br)cc2F)n2ncnc2n1,-2.75%
14,Cc1ccccc1C(=O)Nc1cccc(-c2nnc(SCC(=O)O)n2C)c1,12.2%
15,O=C(CN1C(=O)C2C3C=CC(C3)C2C1=O)NCC1COc2ccccc2O1 (stereo unspecified),-8.67%
16,CC(=O)OCc1cc(=O)n(C)c(=O)n1C,-0.42%
17,C=CCOc1ccc(C2/C(=C(\O)c3c(C)[nH]c(C(=O)OC)c3C)C(=O)C(=O)N2CCN(C)C)cc1 (stereo unspecified),-5.38%
18,Cc1nn(C)c(C)c1S(=O)(=O)N1CCc2ccccc21,27.2% (active)
19,CCNc1nc(N)nc(Oc2ccc(OCC)nn2)n1,16.5%
20,COCCN(C(=O)CCC(=O)Nc1ccccn1)C(C(=O)NCCC(C)C)c1ccc(OC)cc1 (stereo unspecified),9.79%
21,CCOCCCNS(=O)(=O)Cc1ccccc1,8.39%

row,Structure (SMILES),inhibition
1,CCOC(=O)c1ccc(-c2ccc(C(=O)Nc3cccnc3)o2)cc1,14.4%
2,CCOc1ccc(NS(=O)(=O)c2ccc(OCC(=O)NCCCOC)cc2)cc1,0.48%
3,CSc1nc2ccc(S(=O)(=O)N3CCc4ccccc43)cc2s1,0.59%
4,Fc1ccccc1OCCCCn1cncn1,2.62%
5,Cc1ccc2c(c1)sc1ncc(NC(=O)c3ccccc3)c(=O)n12,-11.4%
6,COc1cccc2sc(Nc3nc(C)c(C(C)=O)s3)nc12,-0.4%
7,CCNC(=O)N1CCNC(=O)C1CC(=O)Nc1ccc(C(=O)OCC)cc1 (stereo unspecified),24.6% (active)
8,CCCCOC(=O)NCN1C(=O)C2C3C=CC(C3)C2C1=O (stereo unspecified),0.68%
9,Cc1ccc(C2CC(c3cccc(Br)c3)n3nc(N)nc3N2)cc1 (stereo unspecified),8.67%
10,CCC(C(=O)N1CCOCC1)n1c(C(=O)OC)cc2occc21 (stereo unspecified),-1.1%
11,CCOc1ccc(C(C)C)cc1S(=O)(=O)n1nc(C)cc1C,5.62%
12,CCOCC(=O)Nc1cc(OC)c(Cl)cc1OC,5.42%
13,Cc1ccccc1-n1c(SCC(=O)NCc2cccs2)nnc1-c1ccncc1,-3.22%
14,COc1cccc(N2CCN(C(=O)C3CCCN(S(=O)(=O)c4cnc[nH]4)C3)CC2)c1 (stereo unspecified),6.57%
15,COc1ccc(OCC(=O)OCC(=O)Nc2ccc(S(=O)(=O)N3CCCCC3)cc2)cc1,6.57%
16,CCCOc1ccc(NC(=O)C2CCCNC2=O)cc1 (stereo unspecified),2.77%
17,COCCCN(C(=O)Cn1ncc2c(=O)oc3ccc(C)cc3c21)C(C)c1ccncc1 (stereo unspecified),5.04%
18,CCS(=O)(=O)n1nc(-c2ccc(OC)cc2)nc1SC,5.44%
19,CN(CC(=O)NC1CCCCC1)S(=O)(=O)c1cccc2cccnc12,1.4%
20,CCOC(=O)NC(C(F)(F)F)(C(F)(F)F)P(=O)(c1ccccc1)c1ccccc1,12.5%
21,Cc1ccc(S(=O)(=O)N2CCN(C(=O)CCC(=O)NC3CCCc4ccccc43)CC2)cc1 (stereo unspecified),8.3%

row,Structure (SMILES),inhibition
1,O=C(Cn1nc(C(F)(F)F)c2c1CCC2)NCc1ccc(F)cc1,-0.7%
2,CC(=O)C1C(c2ccc(Cl)cc2)NC(=O)NC1(O)C(F)(F)F (stereo unspecified),5.59%
3,Cc1csc(NC(=O)CN2CCCCCC2)n1,10.6%
4,COc1cc(OC)cc(-c2nc3nc(C)c(CCC(=O)NCc4ccco4)c(C)n3n2)c1,0.61%
5,CCCS(=O)(=O)Nc1c(C(=O)O)[nH]c2ccccc12,8.57%
6,CC(C)(C)c1ccc(C(=O)CSc2ncn[nH]2)cc1,5.03%
7,CCCCOc1ccc(NC(=O)CSCC(=O)OCC)cc1,20.6% (active)
8,COc1ccc(CC(=O)c2ccc(O)cc2O)cc1OC,-2.96%
9,O=C1CCC(Cc2ccccc2)N1 (stereo unspecified),6.1%
10,Cc1cc(C)n(C(=O)c2ccc(S(=O)(=O)N3CCCC3)cc2)n1,-6.35%
11,COc1c(C)cccc1C(=O)Nc1cc(Cl)ccc1N1CCOCC1,5.92%
12,C[C@H](NC(=O)OC(C)(C)C)c1nnc(SCC(N)=O)o1,-0.35%
13,O=C(NCC1CCCO1)C(C(=O)c1ccccc1)n1cc(Cl)ccc1=O (stereo unspecified),-2.02%
14,C=CCn1c(COc2cccc3cccnc23)nnc1SCC(=O)OC,2.75%
15,COC(=O)c1c(NC(=O)CCN2CCOCC2)sc2c1CCCC2,7.91%
16,CCOc1ccc(CNC(=O)C2CC(=O)N(C3CCCC3)C2)cc1OC (stereo unspecified),-2.47%
17,C=CCNC(=O)C1CC=CCC1C(=O)O (stereo unspecified),-0.09%
18,CCn1c(SCC(=O)Nc2cccc(F)c2)nnc1-c1cc2cc(Br)ccc2o1,9.56%
19,O=C(Nc1ccccc1F)c1cc(S(=O)(=O)N2CCCCC2)cs1,-4.61%
